Data from PubChem BioAssay (Tox21).
Results filed as inconclusive are left out. Entries that show only a call come without a potency. A number with no mark means an inactive call. Active and inactive are the calls of the source. Calls come from the whole dose curve; as a rule, active = well fitted cell-killing curve with a large enough effect in the repeat runs; inconclusive = weak or mixed curves, or effect the other way; inactive = flat fitted curve, though single readings scatter.

How the values were obtained:
[1] = cAMP Responsive Elements (CRE) small molecule antagonists, cell-based qHTS assay: qHTS cell viability counter screen (AID 2060913); note: nearly all actives have a fitted effect of over 40% in size
In short: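 Cytotoxicity counter screen multiplexed with the CRE-bla antagonist read: HEK293T cells in DMEM with dialyzed FBS and 25 mM HEPES were treated 3 hrs under 0.25 uM final NKH477, then viability measured by CellTiter-Glo luminescence.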

[2] = cAMP Responsive Elements (CRE) small molecule agonists, cell-based qHTS assay: qHTS cell viability counter screen (AID 2060914);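 note: viability read after 3 h of compound exposure; nearly all actives have a fitted effect of over 50% in size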
In short: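 Cytotoxicity counter screen multiplexed with the CRE-bla reporter assay in HEK 293T cells: 3 h compound exposure at 37 °C, followed by CellTiter-Glo luminescence measured in the same wells.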
Potency is the fitted concentration of half-maximal effect.

Row | SMILES | Potency [1] | Potency [2] | viability change, negative = cytotoxic [1] | activity change, negative = cytotoxicity [2]
1 | CCCCCC/C=C/CCCCCCCC(=O)O | inactive | inactive | – | –
2 | CN1Cc2cc(C(=O)N3CCC(C4CCNCC4)CC3)ccc2N[C@@H](CC(=O)O)C1=O | inactive | inactive | – | –
3 | CC(C)(O)Cc1ccccc1 | inactive | inactive | – | –
4 | Oc1ccc(/C=C/c2cc(O)cc(O)c2)cc1 | inactive | inactive | – | –
5 | CCCCCCC | inactive | inactive | – | –
6 | O=C(O)c1cccnc1 | inactive | inactive | – | –
7 | C=C(C)C(=O)OCC | inactive | inactive | – | –
8 | CCCCCCCCCCC=O | inactive | inactive | – | –
9 | Cc1cc(=O)oc2cc(O[C@@H]3SC[C@@H](O)[C@H](O)[C@H]3O)ccc12 | inactive | inactive | – | –
10 | O=C1C(O)=C(O)C(=O)C(O)=C1O | inactive | inactive | – | –
11 | CC(C)C(=O)Nc1cccc(C(F)(F)F)c1 | inactive | inactive | – | –
12 | COc1ccc(COC(C)=O)cc1 | inactive | inactive | – | –
13 | Nc1ncnc2c1ncn2[C@@H]1O[C@H](CO)[C@@H](O)[C@H]1O | inactive | inactive | – | –
14 | O=[N+]([O-])c1nccn1CO[C@@H](CO)[C@H](O)CO | inactive | inactive | – | –
15 | Cc1ccc(C(=O)C(=O)O)cc1C | inactive | inactive | – | –
16 | CCCOC(OCCC)OCCC | inactive | inactive | – | –
17 | CCc1ccc(C)cc1 | inactive | inactive | – | –
18 | COc1ccccc1OCC(O)CO (stereo not given) | inactive | inactive | – | –
19 | C=C[Si]1(C)O[Si](C)(C=C)O[Si](C)(C=C)O[Si](C)(C=C)O1 (stereo not given) | inactive | inactive | – | –
20 | COc1ccc(C(Cl)=C(c2ccc(OC)cc2)c2ccc(OC)cc2)cc1 | inactive | inactive | – | –
21 | C[C@]12CC[C@@H]3c4ccc(O)cc4CC[C@H]3[C@@H]1CCC2=O | inactive | inactive | – | –
22 | CCC1OCC(COc2ccc(Oc3ccccc3)cc2)O1 (stereo not given) | inactive | inactive | – | –
23 | CCCO[Si](OCCC)(OCCC)OCCC | inactive | inactive | – | –

Row | SMILES | Potency [1] | Potency [2] | viability change, negative = cytotoxic [1] | activity change, negative = cytotoxicity [2]
24 | CCCCCCCC/C=C\CCCCCCCCO | inactive | inactive | – | –
25 | CC(=O)C(=O)CC(C)C | inactive | inactive | – | –
26 | O=c1oc(=O)c2cc3c(=O)oc(=O)c3cc12 | inactive | inactive | – | –
27 | CC(C)COCC(CN(Cc1ccccc1)c1ccccc1)N1CCCC1 (stereo not given) | 29.8 µM (active) | inactive | – | –
28 | C[n+]1ccccc1/C=N/O | inactive | inactive | – | –
29 | CCCCCOC(=O)COc1cc(N2C(=O)C3=C(CCCC3)C2=O)c(F)cc1Cl | inactive | inactive | – | –
30 | Cc1ccccc1OCC1CO1 (stereo not given) | inactive | inactive | – | –
31 | CC(=O)Oc1cccc2c1C(=O)c1c(OC(C)=O)cc(C(=O)O)cc1C2=O | inactive | inactive | – | –
32 | CCCCCCCCOc1ccccc1C(=O)Nc1ccc(C(=O)OCC[N+](C)(CC)CC)cc1 | inactive | inactive | – | –
33 | COc1ccccc1N=Nc1c(S(=O)(=O)O)cc2cc(S(=O)(=O)O)cc(NC(C)=O)c2c1O | inactive | inactive | – | –
34 | COc1ccc(C(=O)c2ccccc2)c(O)c1 | inactive | inactive | – | –
35 | FC(F)(F)c1cccc(Cl)c1 | inactive | inactive | – | –
36 | OCCCCCCO | inactive | inactive | – | –
37 | COCCOCCOCCOCCOCCO | inactive | inactive | – | –
38 | NC(N)=Nc1nc(CSCC/C(N)=N/S(N)(=O)=O)cs1 | inactive | inactive | – | –
39 | Cn1c(N)c(N=O)c(=O)n(C)c1=O | inactive | inactive | – | –
40 | CCC1C(=O)OCC1Cc1cncn1C (stereo not given) | inactive | inactive | – | –
41 | O=C1CCc2ccccc2O1 | inactive | inactive | – | –
42 | COc1ccc2nc(SCc3ncc(C)c(OC)c3C)[nH]c2c1 | inactive | inactive | – | –
43 | COc1cccc(CCc2ccccc2OCC(CN(C)C)OC(=O)CCC(=O)O)c1 (stereo not given) | inactive | inactive | – | –
44 | CCCCNCC | inactive | inactive | – | –
45 | Cc1ccc(O)c2ncccc12 | inactive | inactive | – | –
46 | Nc1ccc(C(=O)O)c(O)c1 | inactive | inactive | – | –

Row | SMILES | Potency [1] | Potency [2] | viability change, negative = cytotoxic [1] | activity change, negative = cytotoxicity [2]
47 | COc1ccccc1C=O | inactive | inactive | – | –
48 | COC(=O)c1ccc(C=O)cc1 | inactive | inactive | – | –
49 | CCCCC1C(=O)N(c2ccccc2)N(c2ccc(O)cc2)C1=O (stereo not given) | inactive | inactive | – | –
50 | O=C(O)Cn1c(C(=O)Nc2nc(-c3ccccc3Cl)cs2)cc2ccccc21 | inactive | inactive | – | –
51 | CCN1CCCC1CNC(=O)c1cc(S(=O)(=O)CC)c(N)cc1OC (stereo not given) | inactive | inactive | – | –
52 | OC(CCCN1CCCCC1)(c1ccccc1)c1ccccc1 | inactive | inactive | – | –
53 | Cc1c(C)c2c(c(C)c1OC(=O)CCC(=O)OCCO)CC[C@@](C)(CCC[C@H](C)CCC[C@H](C)CCCC(C)C)O2 | inactive | 26.6 µM (active) | – | –
54 | O=C(O)Cc1cccc(-c2cc(CCCCCCc3ccc(O[C@H]4O[C@H](CO)[C@@H](O)[C@H](O)[C@@H]4O)c(-c4cccc(CC(=O)O)c4)c3)ccc2O[C@H]2O[C@H](CO)[C@@H](O)[C@H](O)[C@@H]2O)c1 | – | – | 1.99% [at 0.349 µM] | 10.9% [at 0.349 µM]
55 | O=c1[nH]nnc2ccccc12 | inactive | inactive | – | –
56 | COc1nc(C)nc(NC(=O)NS(=O)(=O)c2ccccc2OCCCl)n1 | inactive | inactive | – | –
57 | N=C(N)c1ccc2cc(OC(=O)c3ccc(N=C(N)N)cc3)ccc2c1 | inactive | inactive | – | –
58 | O=C(O)C(=O)Cc1c[nH]c2ccccc12 | inactive | inactive | – | –
59 | CCNc1nc(N)nc(Cl)n1 | inactive | inactive | – | –
60 | N[C@@H](CS)C(=O)O | inactive | inactive | – | –
61 | N#C[C@@H]1C[C@@H]2C[C@@H]2N1C(=O)[C@@H](N)C12CC3CC(CC(O)(C3)C1)C2 | inactive | inactive | – | –
62 | CC(=O)CC(=O)c1ccccc1 | inactive | inactive | – | –
63 | CCCCCCCC/C=C\CCCCCCCC(=O)O | inactive | inactive | – | –
64 | c1ccc(CCNc2nc(-c3ccccc3)cs2)cc1 | inactive | inactive | – | –
65 | O=[N+]([O-])C1(Br)COCOC1 | inactive | inactive | – | –
66 | CC(C)(C)NC(=O)[C@H]1CC[C@H]2[C@@H]3CC[C@H]4NC(=O)C=C[C@]4(C)[C@H]3CC[C@]12C | inactive | inactive | – | –
67 | CC(=O)O[C@H]1C[C@@H]2CC[C@@]1(C)C2(C)C | inactive | inactive | – | –
68 | COc1ccccc1N1CCN(CC(O)COc2cc(OC)c(OC)c(OC)c2)CC1 (stereo not given) | inactive | inactive | – | –
69 | O=S(=O)(Oc1ccc(Cl)cc1)c1ccccc1 | inactive | inactive | – | –

Row | SMILES | Potency [1] | Potency [2] | viability change, negative = cytotoxic [1] | activity change, negative = cytotoxicity [2]
70 | CC(C(O)c1ccc(O)cc1)N1CCC(Cc2ccccc2)CC1 (stereo not given) | inactive | inactive | – | –
71 | CCCCC(CC)COC(=O)COc1cc(Cl)c(Cl)cc1Cl (stereo not given) | inactive | inactive | – | –
72 | Cc1cnc(NS(=O)(=O)c2ccc(N)cc2)nc1 | inactive | inactive | – | –
73 | C/C=C/C=C/COC(=O)C(C)C | inactive | inactive | – | –
74 | CN(C)CC[C@@H](c1ccc(Cl)cc1)c1ccccn1 | inactive | inactive | – | –
75 | COc1ccc2[nH]cc(CCNC(C)=O)c2c1 | inactive | inactive | – | –
76 | CSC(=O)c1cccc2nnsc12 | inactive | inactive | – | –
77 | CCCCc1ccc(Cl)cc1 | inactive | inactive | – | –
78 | CCOc1ccc(NC(=O)OC(C)C)cc1OCC | inactive | inactive | – | –
79 | CC(C)=CC=O | inactive | inactive | – | –
80 | CN1C[C@H](C(=O)N[C@]2(C)O[C@@]3(O)[C@@H]4CCCN4C(=O)[C@H](Cc4ccccc4)N3C2=O)C[C@@H]2c3cccc4[nH]cc(c34)C[C@H]21 | inactive | inactive | – | –
81 | CCC(O)OC(O)CC (stereo not given) | inactive | inactive | – | –
82 | CCCCCCS | inactive | inactive | – | –
83 | Cc1cc2c(cc1CC(=O)c1sccc1S(=O)(=O)Nc1onc(C)c1Cl)OCO2 | inactive | inactive | – | –
84 | CCCO | inactive | inactive | – | –
85 | Oc1cc2ccccc2c2ccccc12 | 13.7 µM (active) | 13.7 µM (active) | – | –
86 | O=C(N/N=C/c1ccccc1O)c1ccncc1 | inactive | inactive | – | –
87 | CCC(=O)CC | inactive | inactive | – | –
88 | N#CCCN(CCO)CCO | inactive | inactive | – | –
89 | COC(C)OC | inactive | inactive | – | –
90 | c1ccc(-c2ccc(-c3ccccc3)cc2)cc1 | – | – | 0.929% [at 18.9 µM] | 0.504% [at 18.9 µM]
91 | COc1cc(Nc2c(C#N)cnc3cc(OCCCN4CCN(C)CC4)c(OC)cc23)c(Cl)cc1Cl | inactive | inactive | – | –
92 | OCCN1C[C@H](O)[C@@H](O)[C@H](O)[C@H]1CO | inactive | inactive | – | –

Row | SMILES | Potency [1] | Potency [2] | viability change, negative = cytotoxic [1] | activity change, negative = cytotoxicity [2]
93 | O=C(O)c1cc(=O)c2c(OCC(O)COc3cccc4oc(C(=O)O)cc(=O)c34)cccc2o1 | inactive | inactive | – | –
94 | CCN1CCCC1=O | inactive | inactive | – | –
95 | CN1CCN(C(=O)C2CCCCC2)CC1 | inactive | inactive | – | –
96 | CCCCCNCCCCC | inactive | inactive | – | –
97 | Cc1ccc(N)cc1[N+](=O)[O-] | inactive | inactive | – | –
98 | O=C(Oc1ccccc1)c1ccc2ccccc2c1O | inactive | inactive | – | –
99 | Cc1ccc(NC(N)=O)cc1 | inactive | inactive | – | –
100 | CCOc1cc(OCC)c(C(C)=O)cc1OCC | inactive | inactive | – | –
101 | O=C(O)CC(=O)O | inactive | inactive | – | –
102 | COc1c(C)c2c(c(O)c1C/C=C(\C)CCC(=O)O)C(=O)OC2 | inactive | inactive | – | –
103 | C=Cc1cccc(C)c1 | inactive | inactive | – | –
104 | CCCCCCCCCCCCCCO | inactive | inactive | – | –
105 | COC(=O)CCCC(=O)OC | inactive | inactive | – | –
106 | Cc1cccc2ccccc12 | inactive | inactive | – | –
107 | C=C(C)C(=O)NCCC[N+](C)(C)C | inactive | inactive | – | –
108 | CCC(C)(C)C1CCCCC1OC(C)=O (stereo not given) | inactive | inactive | – | –
109 | CC1(C)S[C@@H]2[C@H](NC(=O)[C@H](N)c3ccccc3)C(=O)N2[C@H]1C(=O)O | inactive | inactive | – | –
110 | CC(=O)Nc1ccc(C(=O)O)cc1 | inactive | inactive | – | –
111 | O=Cc1ccc(F)c(Br)c1 | inactive | inactive | – | –
112 | Cc1cc(C)cc(OCC2CNC(=O)O2)c1 (stereo not given) | inactive | inactive | – | –
113 | NC(CO)C(=O)NNCc1ccc(O)c(O)c1O (stereo not given) | inactive | inactive | – | –
114 | CSc1cnccn1 | inactive | inactive | – | –
115 | CC[C@H](C)C(=O)O[C@H]1C[C@@H](C)C=C2C=C[C@H](C)[C@H](CC[C@@H]3C[C@@H](O)CC(=O)O3)[C@H]21 | inactive | inactive | – | –
